High-throughput results deposited in PubChem BioAssay by National Center for Advancing Translational Sciences (NCATS).
Most compounds without a hit are left out; they make up all but 10% or so of the library.
GLS inh: glutaminase GLS (human) inhibition; O94925; GLS enzymatic activity, qHTS titration; Potency, µM (top dose mostly 45.5 µM), without a hit: top-dose activity change, negative = inhibition, usual class: inhibitors; 410,000 tested, 0.21% active; also: % is scaled to controls: 0 for no effect and ±100 for the full control effect
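Human kidney-isoform GLS in 45 mM KH2PO4 pH 8.2, 0.02% Tween-20, with compound, started with 1mM L-Glutamine (added stock). Glutamate oxidase/HRP/Amplex red coupled fluorescence read at start and after 30 min at RT.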
JMJD2A Tudor: blocks the human JMJD2A Tudor domain; O75164; AlphaScreen JMJD2A-Tudor / H3K4me3 peptide binding; Potency, µM (doses to about 114 µM), inactives show top-dose activity change, negative = inhibition, most hits filed as inhibitors; 390,000 tested, 4.4% active; AID 504339; also: % is scaled to controls: 0 for no effect and ±100 for the full control effect; nearly all actives have a fitted effect of over 50% in size
G9a inh: inhibitors of human histone lysine methyltransferase G9a; Q96KQ7; G9a H3K9 monomethylation, AlphaScreen, 2 h; Potency, µM (highest dose often 102 µM), for the others: at the top dose activity, negative = inhibition, most hits filed as inhibitors; 350,000 tested, 8.8% active; AID 504332; also: % is scaled to controls: 0 for no effect and ±100 for the full control effect; nearly all actives have a fitted effect of over 75% in size
Target sequence (Q96KQ7 913-1193 limits assumed): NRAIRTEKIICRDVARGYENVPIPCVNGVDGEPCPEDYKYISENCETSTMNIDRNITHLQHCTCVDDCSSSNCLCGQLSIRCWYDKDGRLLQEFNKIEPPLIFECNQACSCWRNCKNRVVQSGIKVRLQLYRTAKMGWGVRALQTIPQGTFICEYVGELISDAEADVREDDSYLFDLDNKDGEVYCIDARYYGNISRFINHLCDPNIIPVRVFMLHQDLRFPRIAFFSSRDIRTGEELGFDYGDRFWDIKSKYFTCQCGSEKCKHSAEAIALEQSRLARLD
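Signal arises when biotinylated H3K9 peptide, once monomethylated, bridges streptavidin donor and antibody-captured acceptor beads. Enzyme at 20 nM was preincubated 15 min with test compounds; peptide 500 nM and SAM 20 uM then reacted for 2 h.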
HP1b binding inh: inhibitors of HP1-beta chromodomain binding to methylated histone tails; 390,000 tested, 0.56% active; AlphaScreen HP1-beta / biotin-H3K9me3 peptide binding; P83916; Potency, µM (titrated, usually from 114 µM), inactives show top-dose activity change, negative = inhibition, hits mostly inhibitors; AID 540317; also: nearly all actives have a fitted effect of over 70% in size
Target sequence (P83916 whole entry, looked up): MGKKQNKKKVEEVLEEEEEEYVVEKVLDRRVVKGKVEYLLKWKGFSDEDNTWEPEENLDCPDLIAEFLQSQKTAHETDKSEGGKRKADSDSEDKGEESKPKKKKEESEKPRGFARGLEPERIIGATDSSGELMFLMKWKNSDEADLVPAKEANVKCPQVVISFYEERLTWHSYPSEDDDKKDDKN
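AlphaScreen: HP1-beta (50 nM) preformed 30 min with biotin-H3(1-18)K9me3 peptide (50 nM) in PBS pH 7.4, 0.01% Tween-20. Compound added for 30 min at RT, then streptavidin donor/nickel chelate acceptor beads (10 ug/mL) for 30 min.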
BAZ2B inh: BAZ2B (human) inhibition; Q9UIF8; AlphaScreen BAZ2B-H3K14Ac peptide displacement; Potency, µM (top dose mostly 114 µM), inactives show top-dose activity change, negative = inhibition, hits mostly inhibitors; 360,000 tested, 4.4% active; also: % is scaled to controls: 0 for no effect and ±100 for the full control effect; nearly all actives have a fitted effect of over 60% in size
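BAZ2B 50 nM plus b-H3(5-23)K14Ac 50 nM, PBS pH 7.4/0.01% Tween-20, 30 min RT; compound added (max 110 uM), 30 min RT; streptavidin donor/Ni-chelate acceptor beads 10 ug/mL final, 20 min dark; AlphaScreen read.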
An asterisk follows results filed as active; ? = inconclusive; . = no result shown; ! = a repeat was not active; [ ] = remark or other dose. Calls follow the shape of the dose curve; as a rule, active = well fitted curve in the direction sought with a large enough effect; inconclusive = small, poorly fitted or top-dose-only effect, or another doubt; inactive = no such curve, though single readings can be large; an effect the other way counts as inactive or inconclusive. Potency is read from the fitted curve at half-maximal effect.

SMILES	GLS inh	JMJD2A Tudor	G9a inh	HP1b binding inh	BAZ2B inh
Cc1occc1C(=O)Nc1nn[nH]n1	6%	45µM*	45µM*	0%	?
CCN(c1ccccc1)S(=O)(=O)c1nnc(NC(=O)COc2ccccc2F)s1	15%	?	?	-22%	?
COc1ccc(N2CCN(CC(=O)c3ccccc3)CC2)cc1	?	?	11µM*	-2%	-21%
O=C(CSc1nnc(-c2cccnc2)o1)Nc1ccc(Cl)cc1	-1%	-8%	-18%	29%	-10%
CCOC(=O)C1=C(c2ccccc2)N=c2s/c(=C\c3ccco3)c(=O)n2C1c1cccs1 (stereo not given)	0%	25µM*	?	-35%	11µM*
NS(=O)(=O)c1ccc(-c2ccc(/C=C3\NC(=S)NC3=O)o2)cc1	-8%	25µM*	8.9µM*	?	50µM*
COc1ccc(C2NC(=O)C(C#N)=C(S)N2c2cccc(C)c2)cc1OC (stereo not given)	5%	-18%[57.1 µM]	40µM*	23%	-35%
COc1cccc(C(=O)NCC(c2ccc(N(C)C)cc2)N2CCCC2)c1OC (stereo not given)	28%	-15%	?	17%	-39%
CCN(CC)CCOc1ccccc1OC	-10%	1.3µM*	22µM*!	?	-35%
CC(=O)c1ccc(NC(=O)CSC2=NS(=O)(=O)c3cc(Cl)ccc3N2)cc1	22%	-11%	?	8%	-8%
CCOC(=O)C1=C(N)n2c(s/c(=C\c3ccco3)c2=O)=C(C(=O)OC(C)C)C1c1ccco1 (stereo not given)	12%	?	28µM*	-29%	?
COCCOC(=O)C1=C(C)N(c2ccccc2)C(=S)NC1c1ccccc1C(F)(F)F (stereo not given)	3%	?	-23%	38%	-32%
Cc1cccc(/C=C2\CS/C(=C\c3cccc(C)c3)C2=O)c1	13%	?	?	?	50µM*
O=C(CNS(=O)(=O)c1c(Cl)cccc1Cl)OCC(=O)N1CCN(c2ccccc2)CC1	6%	-24%	56µM*	-9%	-31%
O=C(NCC(c1ccco1)N1CCCC1)c1cccc(NS(=O)(=O)c2ccccc2)c1 (stereo not given)	8%	-25%	?	18%	-1%
O=[N+]([O-])c1ccc(-c2cnc(SCc3ccccc3Cl)[nH]2)cc1	8%	?	35µM*	?	32µM*
NC(Cc1cccc2nsnc12)C(=O)O (stereo not given)	-15%	7.1µM*	?	5%	-5%
COC(=O)C(N)Cc1ccc(OC)c([N+](=O)[O-])c1 (stereo not given)	-11%	-10%	.	22%	0%
CN(C)CCN(C(=O)CCS(=O)(=O)c1ccccc1)c1nc2c(F)cccc2s1	-12%	-20%	28µM*	42%	-26%
CCOC(=O)COc1ccc2ccccc2c1/C=C/[N+](=O)[O-]	5%	-14%	18µM*	7%	-31%
COc1cc(/C=C2\SC(=O)N(CC(=O)Nc3ccc(C)cc3)C2=O)cc(Cl)c1OCC(=O)O	7.1µM*	11µM*	?	14µM*	14µM*
CCN(CC(=O)NCc1cccs1)S(=O)(=O)c1ccc([N+](=O)[O-])cc1	0%	-14%	5%	22%	.
CCNc1ccc(S(=O)(=O)N(C)C)cc1[N+](=O)[O-]	1%	32µM*	.	-6%	?
CCN(CC(=O)NCc1ccc(F)cc1)c1ccc(S(C)(=O)=O)cc1[N+](=O)[O-]	0%	-10%	-30%	39%	10%
C/C(=N/NS(=O)(=O)c1cc(C)ccc1C)c1ccc2c(c1)OCO2	7%	-18%	9%	23%	-25%
SMILES	GLS inh	JMJD2A Tudor	G9a inh	HP1b binding inh	BAZ2B inh
Cc1nc2ccccc2n1Cc1ccc(Br)cc1	7%	-9%	.	11%	.
CC1C(=O)N2CCCc3cc(S(=O)(=O)Nc4ccccc4F)cc1c32 (stereo not given)	-13%	-9%	-27%	23%	7%
O=C(NC(=S)N1CCCCC1CO)c1cc(Br)ccc1Cl (stereo not given)	-5%	7.9µM*	?	-13%	6%
COc1cc(/C=N/Nc2ccccc2)ccc1OC(=O)c1cccs1	13%	-13%	28µM*	23%	16%
CC(C)N(CCO)C(=O)C(c1ccccc1)c1ccccc1	-5%	-4%	-12%	26%	42%
CC1CN(C(=O)CSc2nnc(-c3ccc(Cl)cc3)n2C)CC(C)O1 (stereo not given)	4%	-6%	19%[59 µM]	5%	8%
CC(C)c1ccc(Nc2nc(Cl)nc(Cl)n2)cc1	1%	89µM*	40µM*	3%	?
COc1ccc(C(C)(C)C)cc1NC(=O)c1ccc2c(c1)SC1=NS(=O)(=O)CCN12	-3%	-4%	-1%	39%	-8%
Cc1ccc(S(=O)(=O)N2[C@@H](c3ccc(F)cc3)C(C(=O)O)=CC[C@H]2c2cccc(Cl)c2)cc1	27%	-19%	19%[2.33 µM]	16%	5%
O=C(/C=C/c1ccc2c(c1)OCO2)N1CCCCC1	56%	-1%	.	16%	2%
O=C(CCN1C(=O)/C(=C/c2ccccc2Cl)SC1=S)Nc1ccccn1	5%	5%	7.9µM*	37%	?
CC(Oc1ccc(/C=N/NC(=O)Cc2cccc3ccccc23)cc1)C(=O)O (stereo not given)	1%	-22%	0%[59 µM]	14%	-3%
Cc1ccc(NC(=S)NCCc2c[nH]c3ccccc23)c(C)c1	11%	?	?	-9%	35µM*
COc1ccc(OC)c(N=C(C)C2=C(O)COC2=O)c1	0%	-6%	3.5µM*	16%	-7%
CN(C)c1ccc(C(=S)NC2CCCCC2)cc1	3%	?	5.6µM*	?	-34%
COc1ccc(/C=C(/C(=O)c2ccc(Cl)cc2Cl)n2cncn2)cc1	13%	-32%	-14%[59 µM]	2%	-10%
COc1ccc(-c2cc(C(=O)NCc3cccc(C(F)(F)F)c3)[nH]n2)c(C)c1	4%	.	.	.	.
CCOC(=O)c1c(-c2ccccc2)oc2ccc(N(C(C)=O)S(=O)(=O)c3ccc(C)cc3)cc12	6%	-10%	6%[59 µM]	12%	-1%
O=C(NCC1CCCCC1)c1cc([N+](=O)[O-])ccc1Cl	?	-19%	6%	-10%	-3%
Cc1c(C)n(Cc2ccc(F)cc2)c2ccc(C(=O)NCCCN3CCOCC3)cc12	4%	45µM*	.	?	28µM*
CCc1ccc(NCc2cc3cc(OC)c(OC)cc3n(CC(=O)Nc3cc(C)ccc3C)c2=O)cc1	11µM*	-15%	-1%[59 µM]	16%	-22%
Oc1ccc(Br)cc1/C=N/N1CCN(Cc2ccccc2)CC1	12%	?	12%[0.501 µM]	-20%	?
N#C/C(=C\c1ccc(-c2ccc([N+](=O)[O-])cc2Br)o1)C(=O)N1CCN(c2ccccc2)CC1	16%	?	4µM*	-16%	?
